Screening results as filed in PubChem.
Most compounds without a hit are left out; they make up all but 2.3% or so of the library.
POLH inh = inhibitors of human DNA polymerase eta | Q9Y253 | actives 1.2% (n = 390,000) | recombinant Pol eta, fluorescent DNA replication assay | Potency, µM (titrated, usually from 114 µM), hits mostly inhibitors
Target sequence (Q9Y253 whole entry, looked up): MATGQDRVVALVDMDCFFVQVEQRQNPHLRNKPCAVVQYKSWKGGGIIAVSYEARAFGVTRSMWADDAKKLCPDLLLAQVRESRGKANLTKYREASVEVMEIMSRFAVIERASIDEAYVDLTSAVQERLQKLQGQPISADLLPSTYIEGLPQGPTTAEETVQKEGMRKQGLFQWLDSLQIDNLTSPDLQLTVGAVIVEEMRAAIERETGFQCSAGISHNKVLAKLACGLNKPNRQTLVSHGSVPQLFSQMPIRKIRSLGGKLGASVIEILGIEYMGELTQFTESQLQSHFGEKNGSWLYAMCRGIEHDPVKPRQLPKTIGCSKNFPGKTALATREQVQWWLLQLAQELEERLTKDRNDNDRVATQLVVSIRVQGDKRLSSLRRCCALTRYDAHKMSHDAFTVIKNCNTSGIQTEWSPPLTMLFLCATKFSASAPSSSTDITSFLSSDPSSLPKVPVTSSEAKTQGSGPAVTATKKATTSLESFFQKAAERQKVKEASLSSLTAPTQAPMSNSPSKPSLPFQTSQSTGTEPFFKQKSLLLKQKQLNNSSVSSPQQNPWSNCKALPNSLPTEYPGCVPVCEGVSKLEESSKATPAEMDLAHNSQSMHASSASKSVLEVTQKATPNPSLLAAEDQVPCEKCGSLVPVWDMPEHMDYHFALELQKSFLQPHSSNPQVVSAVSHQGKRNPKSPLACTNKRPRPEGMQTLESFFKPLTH
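Fluorescent replication assay: 50 nM final substrate added after a 15 min room-temperature compound preincubation with 10 nM enzyme. Signal taken at 0 min and again at 10 min.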
WRN inhibitor = WRN helicase (human) inhibition. Potency, µM (doses to about 114 µM), hits mostly inhibitors. Q14191. WRN helicase unwinding, fluorescent forked duplex, kinetic. AID 651768. actives 0.46% (n = 360,000); note: nearly all actives have a fitted effect of over 55% in size
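Enzyme (20 nM final) and test compound sit together 15 min at room temperature before substrate addition. Substrate is a single-forked duplex oligonucleotide (100 nM) labelled with fluorophore and quencher, with 2 mM ATP; helicase unwinding raises red fluorescence, read kinetically.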
POLK inh = DNA polymerase kappa (human) inhibition | AID 588579 | actives 0.53% (n = 400,000) | Q9UBT6 | Potency, µM (top dose mostly 107 µM), usual class: inhibitors | purified Pol kappa, fluorescent DNA synthesis assay, 10 min
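Kinetic fluorescence screen: compound preincubated 15 min RT with 10 nM enzyme; 50 nM substrate (final) initiates; reads at 0/10 min.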
POLB inh = blocks human DNA polymerase beta activity | P06746 | Pol beta primer extension/strand displacement, fluorescence kinetic | Potency, µM (series often up to 114 µM), hits mostly inhibitors | actives 1.3% (n = 340,000)
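Reaction started by 50 nM substrate onto compound-treated Pol beta (10 nM, 15 min preincubation, room temperature); plates read at 0 min and 10 min. Normalized concentration-effect data fitted by four-parameter Hill equation.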
POLI inh = blocks human DNA polymerase iota activity | Q9UNA4 | Pol iota fluorescent replication assay, 10 min | Potency, µM (titrated, usually from 115 µM), most hits filed as inhibitors | actives 1% (n = 390,000)
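Pol iota at 10 nM preincubated 15 min with compounds at room temperature; reaction started with fluorescent substrate, 50 nM final. Fluorescence read kinetically at 0 and 10 min; buffer-only wells as negative control.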
Large screens that a line does not name were inactive. Calls come from the whole dose curve; as a rule, active = well fitted curve in the direction sought with a large enough effect; inconclusive = small, poorly fitted or top-dose-only effect, or another doubt; inactive = no such curve, though single readings can be large; an effect the other way counts as inactive or inconclusive.

COC(=O)CCC(=O)OC1(C)C(=O)C2=COC(c3ccc(OC)cc3)=CC2=C(Br)C1=O (centres undefined)	POLH inh 10µM, WRN inhibitor inconclusive, POLK inh 25µM, POLB inh 22µM, POLI inh 13µM
O=C(CN1C(=O)/C(=C/c2ccco2)SC1=S)Nc1ccc(O)c(C(=O)O)c1	POLH inh inconclusive, POLK inh inconclusive, POLB inh 10µM
COc1ccc(C(=O)NCCN(C)C)c2nc3ccccc3cc12	POLH inh inconclusive, POLK inh inconclusive, POLI inh 79µM (no result: POLB inh)
Cc1cccc(CC2S/C(=N/N=C/c3ccco3)N(c3ccccc3)C2=O)c1 (centres undefined)	POLB inh 35.5µM
COc1ccc(C2=CC3=C(Br)C(=O)C(C)(OC(=O)c4ccc(Cl)nc4)C(=O)C3=CO2)cc1 (centres undefined)	POLH inh 22µM, WRN inhibitor inconclusive, POLK inh inconclusive, POLB inh 50µM, POLI inh 10µM
Cc1cc2nc3ccc(N(C)C)cc3nc2cc1N	POLH inh inconclusive, WRN inhibitor 50.1µM, POLK inh inconclusive, POLI inh 6.31µM (no result: POLB inh)
O=C(Cc1ccccc1)NN1C(=O)/C(=C/c2ccc(C(=O)O)cc2)SC1=S	POLI inh inconclusive
Nc1ccc(Cc2ccc(C=O)cc2)cc1	none (no result: POLH inh, WRN inhibitor, POLB inh)
COc1cc(-c2noc(-c3ccc(NCc4cccnc4)c([N+](=O)[O-])c3)n2)cc(OC)c1OC	POLB inh 44.7µM (no result: WRN inhibitor)
CCc1ccc(NS(=O)(=O)c2[nH]ncc2C(=O)OC)cc1	POLB inh inconclusive, POLI inh 79.4µM (no result: WRN inhibitor)
CCOC(=O)CC(NS(=O)(=O)c1ccc(OC)c(OC)c1)c1cccc([N+](=O)[O-])c1 (centres undefined)	none
CC[C@]12c3[nH]c4cc(-c5ccco5)ccc4c3CCN1C(=O)[C@@H](CC(=O)NCCC1=CCCCC1)C[C@@H]2C(=O)N1CCN(C(=O)c2ccco2)CC1	POLK inh 28µM, POLI inh 7.9µM (no result: POLB inh)
Nc1nonc1-c1nc2ccccc2n1CC(=O)Nc1ccccc1	none
COc1cc(/C=C(\C#N)C(=O)N2CCc3ccccc32)ccc1O	none
Cc1ccc(S(=O)(=O)Nc2ccc(Nc3ccccc3)cc2)cc1	none
O=C(OCC(=O)N1N=C(c2ccc(Cl)cc2)CC1c1ccco1)c1ccco1 (centres undefined)	none
O=C(COC(=O)CNC(=O)C1CCCCC1)NC1CC1	none (no result: POLH inh, WRN inhibitor, POLB inh)
COC(=O)CCC(=O)OC1(C)C(=O)C2=CN(CCc3ccccn3)C(c3ccc(OC)cc3)=CC2=C(Br)C1=O (centres undefined)	POLH inh 32µM, POLI inh inconclusive (no result: POLB inh)
COc1ccc(NC(=S)NC(=O)/C=C/c2ccco2)cc1	POLB inh inconclusive
CC(C)C[C@@H]1NC(=O)[C@H](CO)NC(=O)c2cc([N+](=O)[O-])cc(I)c2OCC[C@@H](C(N)=O)NC1=O	POLI inh inconclusive
COc1ccc2[nH]c(=O)c(CN(Cc3ccco3)C(c3nnnn3Cc3ccccc3)C(C)C)cc2c1 (centres undefined)	POLI inh inconclusive
C=CCN=c1scc(-c2ccco2)n1/N=C/c1ccc(O)c(O)c1O	POLH inh inconclusive, WRN inhibitor 50µM, POLK inh 22µM, POLI inh 1.8µM
CCn1cc2nc(SCC(=O)Nc3ccc(C)cc3C)n(Cc3ccc(C)cc3)c(=O)c2n1	POLH inh 79.4µM, POLB inh 10µM (no result: WRN inhibitor)
O=C(O)c1ccccc1NCc1ccncc1	none
COc1ccc(/C=C(\C#N)c2nc3ccccc3[nH]2)cc1O	POLH inh 79µM, WRN inhibitor inconclusive, POLB inh 25µM, POLI inh inconclusive
C#CCOCCOCCOCCNc1nc(N2CCN(C(=O)C(Cc3ccc(O)cc3)n3cc(C(N)CC(C)C)nn3)CC2)nc(N2CCN(C(=O)C(Cc3cc4ccccc4[nH]3)n3cc(C(N)C(C)CC)nn3)CC2)n1 (centres undefined)	POLB inh 50.1µM (no result: POLH inh, WRN inhibitor, POLK inh, POLI inh)
O=C(COC(=O)c1cccc(S(=O)(=O)N2CCc3ccccc3C2)c1)NCc1ccco1	POLB inh 17.8µM
COc1ccc(N(CC(=O)Nc2cc(OC)cc(OC)c2)S(=O)(=O)c2c(C)noc2C)cc1	POLI inh 89µM (no result: WRN inhibitor)
O=C(O)C1Cc2ccccc2CN1C(=O)COc1ccc(Cl)cc1 (centres undefined)	POLH inh 32µM
Cc1ccc(NC(=O)Nc2ccc(S(N)(=O)=O)cc2)cc1	none
CC(C)C(C)(C#N)NC(=O)CSc1nc2scc(-c3ccco3)c2c(=O)n1-c1ccccc1 (centres undefined)	POLB inh 28.2µM, POLI inh inconclusive
Cc1ccc(CN(Cc2cc3cc4c(cc3[nH]c2=O)OCCO4)Cc2nnnn2Cc2ccco2)cc1	POLH inh inconclusive, POLK inh 70.8µM, POLB inh 28.2µM, POLI inh 20µM
CCOc1ccccc1-c1noc(CSc2nnc(-c3ccccc3)n2-c2cccc(C)c2)n1	none (no result: WRN inhibitor)
Cc1ccc(-c2c(C(=O)N3CCN(c4cccc(C)c4)C(C)C3)oc(=O)c3ccccc23)cc1 (centres undefined)	none (no result: WRN inhibitor)
CC1=NNC(=O)C1Cc1ccccc1C (centres undefined)	none
Cc1ccc(S(=O)(=O)NN2C(=O)/C(=C/c3ccc(C(=O)O)cc3)SC2=S)cc1	POLK inh inconclusive, POLI inh 13µM
CC(C)NC(=O)NC(=O)COC(=O)c1c2c(nc3ccccc13)CCC2	POLH inh inconclusive, POLB inh inconclusive
CCN(CC)C(=O)CSc1nc(-c2ccccc2F)nc2c1Cc1c(CO)cnc(C)c1O2	none (no result: WRN inhibitor)
Cc1ccc2[nH]c(=O)c(CN(Cc3ccccc3)Cc3nnnn3Cc3ccco3)cc2c1	none (no result: POLH inh, WRN inhibitor, POLB inh)
O/N=C(/C[n+]1csc2ccccc21)c1ccccc1	none (no result: POLH inh, WRN inhibitor, POLB inh)
Cc1ccc(C)n1-c1cccc(NC(=O)c2ccccc2)c1	POLH inh inconclusive, POLB inh 16µM
Cc1cccc(C)c1NC(=O)C1CCCN1S(=O)(=O)c1ccc(-c2ccc(=O)[nH]n2)s1 (centres undefined)	none
CNc1ccc(C=C2c3ccccc3-c3ccccc32)cc1	none (no result: POLH inh, WRN inhibitor, POLB inh)
C#CCn1cc(/C=N/NC(=O)COc2cccc3cccnc23)c2ccccc21	POLH inh inconclusive, WRN inhibitor inconclusive, POLK inh inconclusive, POLB inh inconclusive, POLI inh 22µM
CC(=O)N1CCc2c(sc(NC(=O)c3ccc([N+](=O)[O-])o3)c2C(N)=O)C1	POLH inh 50.1µM (no result: POLK inh, POLB inh, POLI inh)
CC(=O)c1ccc(OCc2cn(CC(=O)c3ccc(O)cc3)nn2)c(C)c1	none (no result: POLK inh, POLB inh, POLI inh)
O=C(Nc1ccc(Br)cn1)c1coc(=O)c(Br)c1	POLH inh 44.7µM, POLK inh inconclusive, POLB inh inconclusive, POLI inh 39.8µM
CCc1ccc(NC(=O)CS(=O)CC(=O)Nc2ccc(F)cc2F)cc1 (centres undefined)	POLB inh 39.8µM, POLI inh inconclusive
Cc1ccc(-n2c(O)c(/C=N/n3cnnc3)c3ccccc3c2=O)cc1	POLK inh inconclusive, POLI inh inconclusive
COc1ccc(S(=O)(=O)Nc2cccc3cccnc23)c([N+](=O)[O-])c1	none (no result: POLH inh, WRN inhibitor, POLB inh)
O=C(COc1cccc2cccnc12)N/N=C/c1ccccc1O	WRN inhibitor inconclusive, POLB inh 32µM
COC1=C(c2ccccc2)C(=O)c2ccccc2C1=O	POLI inh inconclusive
COc1ccc(C(=O)OCc2cc(=O)oc3cc(C)ccc23)cc1S(=O)(=O)N1CCOCC1	none (no result: POLK inh, POLB inh, POLI inh)
CCCCNS(=O)(=O)c1cc(-c2nn(C)c(=O)c3ccccc23)ccc1C	POLH inh inconclusive, POLK inh inconclusive, POLB inh 35µM, POLI inh inconclusive
O=C(Cc1cccs1)Nc1ccccc1F	none
CCn1c(SCC(=O)NCc2ccco2)nnc1-c1cccs1	POLB inh 31.6µM
CSCC[C@H](NC(=O)c1ccc(NC[C@@H](N)CS)cc1-c1ccccc1)C(=O)O	none (no result: POLH inh, WRN inhibitor, POLB inh, POLI inh)
Cc1cc2nc(CO)[nH]c2cc1C	none
O=C(NNc1nc2c(F)cccc2s1)c1cc(=O)c2ccccc2o1	POLH inh inconclusive, POLB inh inconclusive, POLI inh 22µM
